Test results as given in PubChem BioAssay AID1159580 (chemical genetic matrix, 2015).
“And” between values parts separate entries of the source, which are not always exact repeats. Equal values may be shown once. The campaign covered roughly 5,500 compounds. About 2,000 (36%) were called active. Roughly 18% stayed inconclusive and do not appear here. No stated cut-off is given here; in the data, active means normalized growth mostly below about 0.91 (no sharp cut-off); inconclusive means no clear call, values can overlap the other calls; inactive means mostly above about 0.92. The list shows a part of the results.

Experiment: chemical genetic growth profiling, strain panel (AID 1159580);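 further: tested at 20 µM; growth read once vehicle control cultures reached saturation at 30 °C; 1 = growth at the plate median or of vehicle wells; lower values mean less growth of the strain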
Settings: S. cerevisiae deletion strains, growth OD

Measured: normalized growth

CC(=O)O[C@@H]1CC2C(C)(C)C(=O)C=C[C@]2(C)C2CC[C@@]3(C)[C@H](c4ccoc4)OC(=O)[C@H]4O[C@]43[C@@]21C (stereo partly drawn)
inactive: locus YAL021C, strain ccr4, hits give low values 1.03 | locus YAL026C, strain drs2, hits give low values 0.99 | locus YAL030W, strain snc1, hits give low values 0.997 | locus YBL061C, strain skt5, hits give low values 1.01 | locus YBR009C, strain hhf1, hits give low values 0.981 | locus YBR021W, strain FUR4, hits give low values 0.983 | locus YBR023C, strain chs3, hits give low values 1.01 | locus YBR171W, strain sec66, hits give low values 0.982 | locus YBR229C, strain ROT2, hits give low values 0.997 | locus YBR231C, strain swc5, hits give low values 1 | locus YBR279W, strain paf1, hits give low values 1.01 | locus YCL011C, strain gbp2, hits give low values 0.994 | locus YCL016C, strain dcc1, hits give low values 1.02 | locus YCL029C, strain bik1, hits give low values 0.999 | locus YCL061C, strain MRC1, hits give low values 0.972 | locus YCL069W, strain vba3, hits give low values 0.968 | locus YCR088W, strain abp1, hits give low values 0.98 | locus YDL005C, strain med2, hits give low values 0.981 | locus YDL035C, strain GPR1, hits give low values 1 | locus YDL040C, strain nat1, hits give low values 0.998 | locus YDL074C, strain BRE1, hits give low values 0.988 | locus YDL101C, strain DUN1, hits give low values 1.01 | locus YDL134C, strain PPH21, hits give low values 0.997 | locus YDL185W, strain tfp1, hits give low values 1.01 | locus YDL192W, strain arf1, hits give low values 0.991 | locus YDR001C, strain nth1, hits give low values 0.972 | locus YDR069C, strain doa4, hits give low values 1 | locus YDR101C, strain arx1, hits give low values 0.984 | locus YDR137W, strain rgp1, hits give low values 0.95 | locus YDR159W, strain sac3, hits give low values 0.949 | locus YDR162C, strain NBP2, hits give low values 0.996 | locus YDR195W, strain ref2 1.02 | locus YDR297W, strain sur2, hits give low values 1.01 | locus YDR318W, strain mcm21, hits give low values 0.994 | locus YDR334W, strain swr1, hits give low values 1.02 | locus YDR335W, strain msn5, hits give low values 1.02 | locus YDR388W, hits give low values 0.994 | locus YDR392W, strain spt3, hits give low values 0.831 | locus YDR502C, strain sam2, hits give low values 0.981 | locus YEL003W, strain gim4, hits give low values 0.95 | locus YEL037C, strain rad23, hits give low values 0.973 | locus YEL061C, strain CIN8 (second series), hits give low values 0.973 | locus YEL061C, strain CIN8, hits give low values 0.996 | locus YER015W, strain faa2, hits give low values 1.01 | locus YER016W, strain bim1, hits give low values 1 | locus YER110C, hits give low values 0.997 | locus YER111C, strain swi4, hits give low values 0.985 | locus YER155C, strain BEM2 (second series), hits give low values 1 | locus YER155C, strain BEM2, hits give low values 1 | locus YER167W, strain BCK2, hits give low values 1.01 | locus YFR010W, strain ubp6, hits give low values 0.966 | locus YGL078C, strain dbp3, hits give low values 0.994 | locus YGL086W, strain mad1, hits give low values 1.01 | locus YGL167C, strain pmr1, hits give low values 1 | locus YGL173C, strain kem1, hits give low values 0.976 | locus YGL227W, strain vid30, hits give low values 0.961 | locus YGL240W, strain doc1, hits give low values 1.01 | locus YGL248W, strain PDE1, hits give low values 1 | locus YGL253W, strain hxk2, hits give low values 1.02 | locus YGR078C, strain PAC10, hits give low values 1.01 | locus YGR135W, strain pre9, hits give low values 0.998 | locus YGR252W, strain gcn5, hits give low values 0.993 | locus YHR013C, strain ard1, hits give low values 0.987 | locus YHR027C, strain rpn1, hits give low values 1.01 | locus YHR030C, strain SLT2, hits give low values 1.01 | locus YHR079C, strain IRE1 (second series), hits give low values 0.988 | locus YHR079C, strain IRE1, hits give low values 0.994 | locus YHR094C, strain hxt1, hits give low values 0.993 | locus YHR129C, strain ARP1, hits give low values 1 | locus YHR142W, strain chs7, hits give low values 0.987 | locus YHR200W, strain rpn10, hits give low values 0.997 | locus YIL066C, strain RNR3, hits give low values 1 | locus YIL073C, strain SPO22, hits give low values 0.969 | locus YIL125W, strain kgd1, hits give low values 0.994 | locus YIR030C, strain dcg1, hits give low values 0.989 | locus YJL092W, strain hpr5, hits give low values 0.992 | locus YJL095W, strain BCK1 (second series), hits give low values 1.02 | locus YJL095W, strain BCK1, hits give low values 0.983 and 0.999 | locus YJL115W, strain asf1, hits give low values 0.987 | locus YJL129C, strain trk1, hits give low values 0.928 | locus YJL134W, strain LCB3, hits give low values 1.01 | locus YJL154C, strain vps35, hits give low values 0.971 | locus YJL164C, strain tpk1, hits give low values 0.995 | locus YJL166W, strain qcr8, hits give low values 1 | locus YJL168C, strain set2, hits give low values 0.987 | locus YJL187C, strain SWE1 (second series), hits give low values 1.01 | locus YJL187C, strain SWE1, hits give low values 1.01 | locus YJR043C, strain POL32, hits give low values 1.01
